# Source: the supplement of paper PMC7184167
# Structures can show the parent of a compound that is named as a salt.
# System: replication-induced senescent mouse newborn dermal fibroblasts (NBF)
# Assay: relative cell viability of senescent cells (fraction); higher = less killing of senescent cells
# Conditions: 1 µM; 3 days
# Experimental: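 Replication-induced senescent newborn mouse skin fibroblasts (NBFs) in 24-well plates were treated with a Selleck FDA-approved drug library at 1 µM for 3 days.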
row,Compound,relative cell viability
1,CC(C)NCC(O)COc1ccc(COCCOC(C)C)cc1 (stereo not given) [Bisoprolol fumarate],0.929
2,C=C1/C(=C\C=C2/CCC[C@]3(C)[C@@H]([C@H](C)CCCC(C)C)CC[C@@H]23)C[C@@H](O)C[C@@H]1O [Alfacalcidol],0.249
3,CC(C(=O)O)c1ccc(-c2ccccc2)c(F)c1 (stereo not given) [Flurbiprofen],1.04
4,Cc1nc2n(c(=O)c1CCN1CCC(c3noc4cc(F)ccc34)CC1)CCCC2O (stereo not given) [Paliperidone],1.04
5,COc1ccc([C@]2(C#N)CC[C@@H](C(=O)O)CC2)cc1OC1CCCC1 [Cilomilast],0.332
6,Cc1ccc(NC(=O)c2ccc(CN3CCN(C)CC3)cc2)cc1Nc1nc(-c2cccnc2)cs1 [Masitinib (AB1010)],0.602
7,COc1ccc(CC2c3cc(OC)c(OC)cc3CC[N+]2(C)CCC(=O)OCCCCCOC(=O)CC[N+]2(C)CCc3cc(OC)c(OC)cc3C2Cc2ccc(OC)c(OC)c2)cc1OC (stereo not given) [Atracurium Besylate],1.07
8,O=S(=O)(O)CCS [Mesna],1.04
9,CC/C(=C(/CC)c1ccc(O)cc1)c1ccc(O)cc1 [Diethylstilbestrol],1.06
10,COc1ccc(Cl)cc1C(=O)NCCc1ccc(S(=O)(=O)NC(=O)NC2CCCCC2)cc1 [Glyburide (Glibenclamide)],1.02
11,C#Cc1cccc(Nc2ncnc3cc(OCCOC)c(OCCOC)cc23)c1 [Erlotinib HCl (OSI-744)],0.672
12,CC(C)c1cc(-c2n[nH]c(=O)n2-c2ccc3c(ccn3C)c2)c(O)cc1O [Ganetespib (STA-9090)],0.0837
13,C[C@H](CCC(=O)O)[C@H]1CC[C@H]2[C@@H]3[C@@H](O)C[C@@H]4C[C@H](O)CC[C@]4(C)[C@H]3CC[C@]12C [Ursodiol],0.448
14,Cn1c(=O)c2nc[nH]c2n(C)c1=O [Theophylline],0.828
15,CCOC(=O)c1ccc(C#Cc2ccc3c(c2)C(C)(C)CCS3)nc1 [Tazarotene],1.23
16,CC(=O)Oc1ccccc1C(=O)Nc1ncc([N+](=O)[O-])s1 [Nitazoxanide],0.698
17,Clc1ccc(C(c2ccccc2Cl)C(Cl)Cl)cc1 (stereo not given) [Mitotane],1.16
18,Nc1ccccc1NC(=O)c1ccc(CNC(=O)OCc2cccnc2)cc1 [Entinostat (MS-275)],0.536
19,CC1(C)O[C@@H]2[C@@H](CO[C@@]3(COS(N)(=O)=O)OC(C)(C)O[C@@H]23)O1 [Topiramate],0.921
20,C[N+]1(C)[C@@H]2C[C@@H](OC(=O)C(O)(c3cccs3)c3cccs3)C[C@H]1[C@@H]1O[C@@H]12 [Tiotropium Bromide hydrate],1.07

row,Compound,relative cell viability
1,COC(=O)[C@@H]1CC2=CC(=O)CC[C@]2(C)[C@@]23O[C@@H]2C[C@@]2(C)[C@@H](CC[C@@]24CCC(=O)O4)[C@H]13 [Eplerenone],0.925
2,C[C@]12CC[C@@H]3c4ccc(O)cc4CC[C@H]3[C@@H]1CC[C@@H]2O [Estradiol],1.13
3,COc1cc2/c(=N/c3ccc(Br)cc3F)nc[nH]c2cc1OCC1CCN(C)CC1 [Vandetanib (ZD6474)],0.464
4,"Cc1cc(Nc2cc(N3CCN(C)CC3)nc(Sc3ccc(NC(=O)C4CC4)cc3)n2)n[nH]1 [Tozasertib (VX-680, MK-0457)]",0.364
5,CC(=O)Nc1ccc(O)cc1 [Acetaminophen],0.803
6,C=CCNC1=C2C[C@@H](C)C[C@H](OC)[C@H](O)[C@@H](C)/C=C(\C)[C@H](OC(N)=O)[C@@H](OC)/C=C\C=C(/C)C(=O)NC(=CC1=O)C2=O [Tanespimycin (17-AAG)],0.966
7,COc1ccc(C2CNC(=O)C2)cc1OC1CCCC1 (stereo not given) [Rolipram],1.07
8,Nc1ccccc1NC(=O)c1ccc(CNc2nccc(-c3cccnc3)n2)cc1 [Mocetinostat (MGCD0103)],0.36
9,CN1C(C(=O)Nc2ccccn2)=C(O)c2ccccc2S1(=O)=O [Piroxicam],0.562
10,Oc1ncnc2[nH]ncc12 [Allopurinol],0.796
11,C[C@@H]1C/C=C/C=C/C=C/C=C/[C@H](O[C@@H]2O[C@H](C)[C@@H](O)[C@H](N)[C@@H]2O)C[C@@H]2O[C@](O)(C[C@@H](O)C[C@H]3O[C@@H]3/C=C/C(=O)O1)C[C@H](O)[C@H]2C(=O)O [Natamycin],0.0794
12,CCCCC1C(=O)N(c2ccccc2)N(c2ccccc2)C1=O [Phenylbutazone],0.899
13,O=C1[C@H](CC[C@H](O)c2ccc(F)cc2)[C@@H](c2ccc(O)cc2)N1c1ccc(F)cc1 [Ezetimibe],0.901
14,Cc1cn[nH]c1 [Fomepizole],1.07
15,CS(=O)(=O)CCNCc1ccc(-c2ccc3ncnc(Nc4ccc(OCc5cccc(F)c5)c(Cl)c4)c3c2)o1,0.746
16,Nc1ncn([C@H]2C[C@H](O)[C@@H](CO)O2)c(=O)n1 [Decitabine],0.211
17,C[C@H](Cc1cc2c(c(C(N)=O)c1)N(CCCO)CC2)NCCOc1ccccc1OCC(F)(F)F [Silodosin],0.806
18,Nc1ccn([C@@H]2CS[C@H](CO)O2)c(=O)n1 [Lamivudine],0.759
19,CCOC(=O)C1=C(COCCN)NC(C)=C(C(=O)OC)C1c1ccccc1Cl (stereo not given) [Amlodipine Besylate],0.987
20,CCOC(=O)C1=C(C)NC(C)=C(C(=O)OC)C1c1cccc(Cl)c1Cl (stereo not given) [Felodipine],1
